Assay [1] deals with DNA repair nuclease/redox regulator APEX1 (Homo sapiens) (UniProt P27695). In words: qHTS Validation Assay for Inhibitors of the Human Apurinic/apyrimidinic Endonuclease 1 (APE1) (AID 1705;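 note: TAMRA fluorescence gain over two minutes as APE1 cuts a quenched THF abasic duplex; series mostly up to about 57 µM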). The method, boiled down: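 Substrate: 50 nM final fluorophore/quencher THF-abasic duplex. Enzyme preincubated with compounds 15 min, RT. Progress derived from fluorescence difference, third minus first kinetic read.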
DNA repair nuclease/redox regulator APEX1 (Homo sapiens), sequence (P27695 whole entry, looked up): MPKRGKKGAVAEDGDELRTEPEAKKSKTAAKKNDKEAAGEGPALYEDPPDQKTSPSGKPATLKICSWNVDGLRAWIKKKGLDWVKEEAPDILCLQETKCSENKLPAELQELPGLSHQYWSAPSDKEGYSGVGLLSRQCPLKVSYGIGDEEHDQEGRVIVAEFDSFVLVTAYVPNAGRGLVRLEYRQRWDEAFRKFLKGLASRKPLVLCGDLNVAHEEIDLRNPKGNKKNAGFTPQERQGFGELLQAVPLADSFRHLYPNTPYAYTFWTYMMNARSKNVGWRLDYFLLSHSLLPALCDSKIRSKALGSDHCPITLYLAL

The nature of assay [2]: Counterscreen for APE1 Inhibitors: Fluorescent Dye Displacement Validation Assay (AID 1707). The method, boiled down:
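Thiazole Orange displacement from dsDNA: 250 nM ThO with 50 nM TAMRA-labelled abasic-site (tetrahydrofuran) duplex in 50 mM Tris-HCl pH7.5, 50mM NaCl, 2 mM MgCl2, 0.01% Tween-20. Loss of endpoint fluorescence (ex 480 nm, em 540 nm) flags DNA binders.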
(In general: The purpose of a counterscreen is to sort out artefacts and off-target activity.)

The nature of assay [3]: qHTS for differential inhibitors of proliferation of Plasmodium falciparum line 7G8 (AID 1815).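 Note: parasite growth measured after three days of incubation.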 Note: potency is the fitted concentration of half-maximal effect. For orientation: In qHTS, concentration-response curves come from the screen itself.
The nature of assay [4]: qHTS for differential inhibitors of proliferation of Plasmodium falciparum line GB4 (AID 1816).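 Note: parasite growth measured after 72 h incubation.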 Note: potency is the fitted concentration of half-maximal effect. The conditions noted are these: Potency: Plasmodium falciparum GB4 proliferation inhibition.
Assay [5] can be described thus: qHTS for differential inhibitors of proliferation of Plasmodium falciparum line 3D7 (AID 1876). Note: potency is the fitted concentration of half-maximal effect.
Assay [6] in a line: qHTS for differential inhibitors of proliferation of Plasmodium falciparum line D10 (AID 1877).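 Note: parasites grown with compound for 72 h before DNA staining.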 Note: potency is the fitted concentration of half-maximal effect.
Assay [7] in a line: qHTS for differential inhibitors of proliferation of Plasmodium falciparum line Dd2 (AID 1882). Note: nearly all actives have a fitted effect of over 65% in size. Note: potency is the fitted concentration of half-maximal effect. The conditions noted are these: Potency: Plasmodium falciparum Dd2 proliferation inhibition. Summed up: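 SYBR Green I DNA fluorescence read-out, ex 485/em 535 nm. Signals were normalized to 0.29 uM artemisinin and DMSO wells, then corrected using vehicle-only plates flanking each stack. Parasite growth ran 72 h in erythrocytes before lysis.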

Assay [8] can be described thus: qHTS for differential inhibitors of proliferation of Plasmodium falciparum line W2 (AID 1883).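 Note: parasites grown with compound for 72 h before lysis and staining.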 Note: potency is the fitted concentration of half-maximal effect. The note with it: Potency: Plasmodium falciparum W2 proliferation inhibition.
Assay [9] can be described thus: qHTS for differential inhibitors of proliferation of Plasmodium falciparum line HB3 (AID 1886).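 Note: parasites grown with compound for 72 h before SYBR Green readout.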 Note: potency is the fitted concentration of half-maximal effect. The note with it: Potency: Plasmodium falciparum HB3 proliferation inhibition.
Assay [10] is described as follows: qHTS Assay for Modulators of Human Peripheral Myelin Protein 22 (PMP22) Expression/Activity (AID 1967; active = well fitted curve in the direction sought with a large enough effect in the signal ratio; the % refers to the signal ratio). Summed up:
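Engineered MSC80 cells, Pmp22-promoter green and EF-alpha red luciferase reporters; 24h compound treatment at 37 °C. Concentration-response fits on green, red and ratio signals, each overlap-corrected, with %Activity normalized to untreated wells.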

The target of assay [11] is Ferritin light chain (Equus caballus) (UniProt P02791). In words: qHTS Validation Assay for Identification of Novel General Anesthetics (AID 2323). Note: series mostly up to about 77 µM. Summed up:
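Normalized fluorescence response, scaled between free 1-AMA and 1-AMA/apoferritin complex, fitted to a four-parameter Hill equation for concentration-effect values. Binding mix: 10 uM horse-spleen apoferritin, 50% saturated 1-AMA in PBS; read 380/535 nm after 10 min.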

Assay [12] has as its target ATP-dependent DNA helicase Q1 (Homo sapiens) (UniProt P46063). In words: qHTS Validation Assay for Inhibitors of RecQ-Like Dna Helicase 1 (RECQ1) (AID 2353). The method, boiled down:
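50 nM RECQ1T1 preincubated 15 min with compound in Tris pH 8.0 buffer with MgCl2, DTT, Tween-20 and 2.5 ug/ml poly(dI-dC); started with 200 nM TAMRA/BHQ-2 forked duplex and 2 mM ATP. Unwinding read as fluorescence (525/598 nm), two reads 2 h apart.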

Assay [13] addresses RecQ-like DNA helicase BLM (Homo sapiens) (UniProt P54132). In words: qHTS Validation Assay for Inhibitors of Bloom's syndrome helicase (BLM) (AID 2364). The method, boiled down:
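50 nM BLM preincubated 15 min at room temperature with compound in pH 8.0 Tris buffer containing 2.5 ug/ml poly(dI-dC); started with 200 nM TAMRA/BHQ-2 forked duplex and 2 mM ATP (final). Unwinding read as TAMRA fluorescence increase, two reads 2 h apart.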

Assay [14] can be described thus: Cytometric Cell-Based qHTS for Inhibitors of the mTORC1 Signaling Pathway in MEF (Tsc2-/-, p53-/-) Cells (AID 2660).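 Note: percent of cells above a phospho-rpS6 to PI ratio cutoff in each well; series mostly up to about 38 µM.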 Summed up:
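Readout: Alexa-488 phospho-rpS6 (Ser235/236) intensity divided by PI intensity, thresholded against 7.5 nM rapamycin wells and reported as % positive cells. PI cell count served as the viability measure. Compound exposure was 24 hrs at 37 degree Celsius.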

The nature of assay [15]: High Content Imaging Cell-Based qHTS for Inhibitors of the mTORC1 Signaling Pathway in MEF (Tsc2-/-, p53-/-) Cells (AID 2666).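 Note: percent of cells scored positive for phospho-rpS6 Ser235/236 immunostaining by imaging.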 Summed up:
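Phospho-rpS6 (Ser235/236) immunofluorescence, normalized and scored as % positive cells using rapamycin and DMSO controls, was read in empty-vector Tsc2-/-, p53-/- MEFs after 24 h compound exposure at 37 C; propidium iodide counted cells.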

Assay [16] is described as follows: High Content Imaging Cell-Based qHTS for Inhibitors of the mTORC1 Signaling Pathway in MEF Cells (AID 2667).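 Note: Tsc2-/- p53-/- MEFs stably re-expressing wild-type Tsc2 exposed 24 h; series mostly up to about 38 µM.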 The method, boiled down:
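WT MEFs (Tsc2-/-, p53-/- re-expressing Tsc2), in DMEM + 10% FBS, were treated with compound for 24 h at 37 C. Cells were then fixed and stained for phospho-rpS6 Ser235/236 with propidium iodide as cell count. Values are % positive cells, with thresholds set against rapamycin-treated cells.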

Results filed as inconclusive are left out. Calls of active or inactive are those of the source. Unless noted, calls come from the whole dose curve; as a rule, active = well fitted curve in the direction sought with a large enough effect; inconclusive = small, poorly fitted or top-dose-only effect, or another doubt; inactive = no such curve, though single readings can be large; an effect the other way counts as inactive or inconclusive.

ATP-dependent DNA helicase Q1 (Homo sapiens), sequence (P46063 whole entry, looked up): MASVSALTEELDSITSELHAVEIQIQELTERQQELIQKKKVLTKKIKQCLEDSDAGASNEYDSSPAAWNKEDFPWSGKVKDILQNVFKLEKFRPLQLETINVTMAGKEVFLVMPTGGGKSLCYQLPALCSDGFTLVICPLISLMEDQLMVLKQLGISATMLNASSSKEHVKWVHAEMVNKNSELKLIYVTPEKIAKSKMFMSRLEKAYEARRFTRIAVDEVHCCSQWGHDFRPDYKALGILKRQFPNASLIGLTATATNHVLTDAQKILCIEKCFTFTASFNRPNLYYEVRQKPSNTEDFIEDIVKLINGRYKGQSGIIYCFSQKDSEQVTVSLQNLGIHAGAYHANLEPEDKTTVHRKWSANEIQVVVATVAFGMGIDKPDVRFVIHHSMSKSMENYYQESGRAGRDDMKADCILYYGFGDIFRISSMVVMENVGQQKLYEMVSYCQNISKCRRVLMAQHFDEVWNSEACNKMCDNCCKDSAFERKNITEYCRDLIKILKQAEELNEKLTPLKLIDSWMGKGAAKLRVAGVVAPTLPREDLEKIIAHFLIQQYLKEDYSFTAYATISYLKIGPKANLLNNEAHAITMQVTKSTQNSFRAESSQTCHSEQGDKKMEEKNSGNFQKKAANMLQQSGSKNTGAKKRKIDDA
Ferritin light chain (Equus caballus), sequence (P02791 2-175 limits assumed): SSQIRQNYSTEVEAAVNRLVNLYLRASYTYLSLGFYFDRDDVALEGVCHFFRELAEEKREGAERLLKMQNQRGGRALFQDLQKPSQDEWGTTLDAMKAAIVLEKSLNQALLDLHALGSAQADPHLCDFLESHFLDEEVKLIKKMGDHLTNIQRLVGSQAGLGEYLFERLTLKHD
RecQ-like DNA helicase BLM (Homo sapiens), sequence (P54132 whole entry, looked up): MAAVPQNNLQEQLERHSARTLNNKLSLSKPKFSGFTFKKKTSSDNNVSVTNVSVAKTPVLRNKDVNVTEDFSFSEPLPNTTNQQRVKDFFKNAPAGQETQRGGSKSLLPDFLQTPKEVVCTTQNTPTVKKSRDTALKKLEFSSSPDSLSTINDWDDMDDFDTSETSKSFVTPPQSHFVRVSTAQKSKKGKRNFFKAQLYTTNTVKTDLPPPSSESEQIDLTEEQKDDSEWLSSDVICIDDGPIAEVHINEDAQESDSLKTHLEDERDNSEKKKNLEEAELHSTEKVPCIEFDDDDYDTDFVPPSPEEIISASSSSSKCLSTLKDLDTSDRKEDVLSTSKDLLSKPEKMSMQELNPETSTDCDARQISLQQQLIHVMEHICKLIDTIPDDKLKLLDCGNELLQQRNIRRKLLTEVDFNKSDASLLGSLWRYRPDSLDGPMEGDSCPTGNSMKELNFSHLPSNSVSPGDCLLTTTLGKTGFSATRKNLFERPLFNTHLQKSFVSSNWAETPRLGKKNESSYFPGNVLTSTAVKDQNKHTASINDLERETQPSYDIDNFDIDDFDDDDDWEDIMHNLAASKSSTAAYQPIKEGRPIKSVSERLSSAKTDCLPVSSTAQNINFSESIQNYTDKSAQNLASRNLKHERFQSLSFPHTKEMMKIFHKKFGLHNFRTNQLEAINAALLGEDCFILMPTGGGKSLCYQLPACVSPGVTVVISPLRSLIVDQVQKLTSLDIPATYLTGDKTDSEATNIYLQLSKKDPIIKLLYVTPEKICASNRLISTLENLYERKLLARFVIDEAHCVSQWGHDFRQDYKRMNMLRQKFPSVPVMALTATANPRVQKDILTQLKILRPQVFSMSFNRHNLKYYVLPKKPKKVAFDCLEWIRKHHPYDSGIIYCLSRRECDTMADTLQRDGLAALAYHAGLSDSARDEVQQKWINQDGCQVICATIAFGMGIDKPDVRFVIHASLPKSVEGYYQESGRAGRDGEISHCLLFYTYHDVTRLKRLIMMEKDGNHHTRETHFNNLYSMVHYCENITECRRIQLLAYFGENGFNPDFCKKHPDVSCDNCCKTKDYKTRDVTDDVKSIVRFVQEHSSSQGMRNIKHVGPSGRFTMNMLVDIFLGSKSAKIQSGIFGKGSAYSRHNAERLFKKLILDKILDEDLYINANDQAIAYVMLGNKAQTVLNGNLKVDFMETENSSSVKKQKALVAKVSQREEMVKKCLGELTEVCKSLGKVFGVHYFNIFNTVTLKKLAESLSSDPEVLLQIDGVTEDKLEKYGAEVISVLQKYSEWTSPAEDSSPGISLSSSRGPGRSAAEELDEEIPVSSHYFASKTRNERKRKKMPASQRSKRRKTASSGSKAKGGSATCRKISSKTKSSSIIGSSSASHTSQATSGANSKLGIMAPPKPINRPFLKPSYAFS

With `COc1cc(C(O)CO)ccc1OS(=O)(=O)O` (centres undefined), the Potency result in assay [1], in [2], in [3], in [4], in assay [5] and in [6] was “inactive” each time. Moreover, the Potency entry in assay [7], in [8], in assay [9], in [11], in [12] and in assay [13] was “inactive” each time. Moreover, the Potency entry in [15] and in assay [16] was “inactive” throughout. Moreover, the compound was classed as inactive in assay [10] and in assay [14].

Turning to `O=C(O)CCCC[C@@H]1CCSS1`, the Potency result in assay [1], in assay [2], in assay [3], in [4], in [5] and in [6] was “inactive” each time. The Potency result in assay [7], in [8], in assay [9], in assay [11], in [12] and in assay [15] was “inactive” throughout. Further, the Potency result in [16] was “inactive”. The result in assay [14] was inactive.

For the compound `Cn1c(=O)c2[nH]c(-c3ccccc3)nc2n(C)c1=O`, the Potency entry in assay [1], in assay [2], in [3], in assay [4], in [5] and in [6] was “inactive” throughout. Moreover, the Potency entry in [7], in [9], in assay [11], in assay [12], in assay [15] and in [16] was “inactive” in each case. Further, the outcome in assay [10] and in [14] was inactive.

As for `CC(C)Cc1ccc([C@H](C)C(=O)O)cc1`, the Potency entry in assay [1], in assay [2], in assay [3], in assay [4], in assay [5] and in [6] was “inactive” in each case. The Potency entry in assay [7], in [8], in [9], in [11], in assay [12] and in assay [15] was “inactive” each time. Moreover, the Potency result in [16] is “inactive”. The result in assay [14] was inactive.

For `C=CC(N)CCC(=O)O` (centres undefined), the Potency entry in [1], in assay [2], in assay [3], in assay [4], in assay [5] and in [6] was “inactive” in each case. In addition, the Potency result in [7], in assay [8], in [9], in assay [11], in [12] and in assay [15] was “inactive” in each case. In assay [16], the Potency result was “inactive”. The result in [10] and in [14] was inactive.

For `Cc1ccccc1CNc1ncnc2c1ncn2C1OC(CO)C(O)C1O` (centres undefined), the Potency entry in [1], in [2], in [3], in [4], in [5] and in assay [6] was “inactive” each time. For the same compound, the Potency result in assay [7], in assay [8], in assay [9], in assay [11], in [12] and in assay [15] was “inactive” each time. Moreover, in assay [16], the Potency result is “inactive”. Moreover, the outcome in assay [14] was inactive.

Consider `CC(C)(C)c1ccc(S(=O)(=O)/C=C/C#N)cc1`, for which the Potency result in assay [1], in [2], in [11], in assay [12], in assay [15] and in [16] was “inactive” each time. Further, the Potency was 10 µM (active) in assay [3]; 14.1 µM (active) in assay [4]; 10 µM (active) in assay [5]; 12.6 µM (active) in [6]; 11.2 µM (active) in assay [7]; 7.08 µM (active) in assay [8]. For the same compound, the Potency in [9] is 8.91 µM (active). In addition, in assay [14], the compound was called inactive.

For `C#CCN1C(C)=C(C(=O)OC)C(c2cccc([N+](=O)[O-])c2)C(C(=O)OCC)=C1C` (centres undefined), the Potency entry in [1], in [2], in [12], in [15] and in [16] was “inactive” in each case. For the same compound, the Potency in assay [3] is 7.94 µM (active); in assay [4], 7.08 µM (active); in assay [5], 11.2 µM (active); in assay [6] it was 14.1 µM (active); in assay [7] it was 12.6 µM (active); in assay [8], 4.47 µM (active). Further, the Potency in [9] was 7.94 µM (active). In assay [14], the outcome was inactive.

Source of the values: PubChem BioAssay (NCATS).
